Screening data deposited in PubChem by National Center for Advancing Translational Sciences (NCATS).
KB-V1 cytotox: qHTS assay for MDR1-selective chemotherapeutics: Primary screen using the drug-selected MDR subline cells KB-V1; 400,000 tested, 3.4% active; Potency, µM (highest dose often 46.1 µM), usual class: cytotoxic; KB-V1 MDR cells viability, CellTiter-Glo, 72 h; AID 1347076, 2019; also: % is scaled to controls: 0 for no effect and ±100 for the full control effect; nearly all actives have a fitted effect of over 60% in size
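Readout: CellTiter-Glo luminescence, 10 min after addition. Cells: KB-V1 MDR subline, 72 h at 37 degrees C with compound. Analysis: corrected, normalized data fitted to concentration-effect curves.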
SW480 rereplic: A quantitative high throughput screen for small molecules that induce DNA re-replication in SW480 colon adenocarcinoma cells; SW480 DNA re-replication, Hoechst DNA content imaging, 48 h; Potency, µM (highest dose often 46.1 µM), for inactives: top-dose re-replication activation, actives largely listed as activators; 340,000 tested, 1.8% active; AID 624297, 2012; also: % of control where 0% means no effect; nearly all actives have a fitted effect of over 55% in size
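250 cells/well; 23 nL cpd via pin tool; 48 hr, 37 C, 5% CO2; Hoechst 40 min; imager read of total nuclear intensity, ex 405/em 500-530 nm.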
ELG1 DNA repair: qHTS screen for small molecules that inhibit ELG1-dependent DNA repair in human embryonic kidney (HEK293T) cells expressing luciferase-tagged ELG1 | HEK293T ELG1-luciferase reporter, luminescence, 16 h; DNA damage induced by 5-fluorouridine | Potency, µM (highest dose often 46.1 µM), inactives show at the top dose activity change, negative = inhibition, hits mostly inhibitors | 330,000 tested, 2.3% active | AID 504467, 2011; also: % is scaled to controls: 0 for no effect and ±100 for the full control effect; nearly all actives have a fitted effect of over 55% in size
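In this reporter screen, reduction of luminescence relative to DMSO vehicle indicated activity. Compounds and 5-fluorouridine were added together to 2,000 cells per well, incubated for 16 hr at 37 °C, then developed with ONE-Glo.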
KB-3-1 cytotox: qHTS assay for MDR1-selective chemotherapeutics: Primary screen using the parental adenocarcinoma cell KB-3-1; KB-3-1 viability, CellTiter-Glo ATP luminescence, 72 h; Potency, µM (series often up to 46.1 µM), hits mostly cytotoxic; 400,000 tested, 1.4% active; also: % is scaled to controls: 0 for no effect and ±100 for the full control effect; nearly all actives have a fitted effect of over 60% in size
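Parental KB-3-1 viability, qHTS format: 72 h compound exposure, 37 °C; CellTiter-Glo; media-only wells and DMSO plates as controls; concentration-effect fits on corrected data.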
MCF10A rerep: A quantitative high throughput screen for small molecules that induce DNA re-replication in MCF 10a normal breast cells; MCF 10A DNA re-replication, Hoechst nuclear intensity, 48 h; Potency, µM (doses to about 46.1 µM), for the others: at the highest dose activity, positive = re-replication, actives largely listed as activators; 350,000 tested, 2.9% active; AID 624296, 2012; also: % of control where 0% means no effect; nearly all actives have a fitted effect of over 50% in size
Starred values were filed as active, the others as inactive; i = inactive; ? = inconclusive; / = no result given; [ ] = dose if it differs, or a comment. Shown are actives, neighbours in structure and some others; about 8.1% of the full set was active somewhere. Calls follow the shape of the dose curve; as a rule, active = well fitted curve in the direction sought with a large enough effect; inconclusive = small, poorly fitted or top-dose-only effect, or another doubt; inactive = no such curve, though single readings can be large; an effect the other way counts as inactive or inconclusive. Potency is read from the fitted curve at half-maximal effect.

SMILES	KB-V1 cytotox	SW480 rereplic	ELG1 DNA repair	KB-3-1 cytotox	MCF10A rerep
CCOc1ccc(NC(=O)CN2CCSc3ccc(S(=O)(=O)N4CCCC4)cc32)cc1	10.3µM*	/	/	?	/
COc1ccccc1OCCCn1c(=O)sc2ccccc21	14.6µM*	-1.0%	?	i	15.0%
Cn1c(=O)c(C(=O)CN2CCCCCC2)c(N)n(Cc2ccccc2)c1=O	i	0.5%	-11.9%	i	?
CCc1ccc(CN2CCC(n3nccc3NC(=O)c3ccccc3Cl)CC2)cc1	18.4µM*	2.1%	2.5%	i	?
CN(C)c1nc(N/N=C\c2ccc(Cl)c([N+](=O)[O-])c2)nc(Nc2ccc(F)cc2)n1	i	?	/	i	?
O=C1c2cccc3cc([N+](=O)[O-])cc(c23)C(=O)N1/N=C/c1ccc(O)cc1O	i	13µM*	-12.9%	i	18.4%
CC(C)COCc1ccc(O)c2ncccc12	?	?	20.6µM*	?	29.9%
Cc1c(-c2cccc(Cl)c2)nc2ccccc2c1C(=O)OCC(=O)Nc1ccc2c(c1)OCO2	?	2.5%	18.4µM*	?	14.2%
Cc1cc(NC(=O)Nc2cccc(Cl)c2)no1	i	/	/	i	/
NC(=O)C(=O)N/N=C/c1cccc(C(F)(F)F)c1	i	-1.3%	2.9%	i	0.6%
Cc1ccc(OCCOC(=O)c2c(-c3ccccc3)noc2C)cc1	?	98.6%	?	i	?
C#CCOCCOCCOCCNc1nc(N2CCN(C(=O)Cn3cc(CCCCN)nn3)CC2)nc(N2CCN(C(=O)[C@H](Cc3ccc(O)cc3)n3cc(CCO)nn3)CC2)n1	i	4.7%[9.22 µM]	/	i	3.66µM*
Cc1cc2c(c(=O)o1)C(C1C=CCCC1)C(C#N)=C(N)O2 (configuration not stated)	i	-4.4%	1.2%	i	7.6%
C[C@@H](c1ccccc1)N1C[C@@H](COCc2ccccc2)Oc2cc(N3CC[C@@H](O)C3)ccc2S1(=O)=O	i	/	/	i	/
N#CC(C#N)=C1C=CC=CN1/C(=C\c1ccco1)C(=O)c1ccc(Br)cc1	i	4.61µM*	?	?	3.26µM*
CC(C)C(=O)N1CCCC1(C)C(=O)Nc1cccc(Oc2ccccc2)c1 (configuration not stated)	i	/	/	i	/
COC(=O)c1ccc(C)c(NS(=O)(=O)c2ccc(OC)cc2)c1	1.03µM*	0.259µM*	?	0.731µM*	?
NS(=O)(=O)c1ccc(NC(=O)c2ccc(S(=O)(=O)N3CCOCC3)o2)cc1	i	-7.6%	12.2%	i	-3.0%
COc1nc(/C=C/N(C)C)c([N+](=O)[O-])c(OC)n1	i	-0.6%	18.7%	i	6.51µM*
Cc1cc(=O)n(Cc2cccc(Cl)c2)c2c1c(C)nn2C	i	/	/	i	/
O=C1C2C3C=CC(C3)C2C(=O)N1/N=C/c1ccc(-c2ccccc2[N+](=O)[O-])o1 (configuration not stated)	i	0.1%	?	i	?
Cc1nc(N2CCN(c3ccccn3)CC2)c2c(C)c(C(=O)Nc3ccc(F)cc3F)sc2n1	11.6µM*	?	11.6µM*	i	?
CCN(Cc1ccccc1)C(=O)c1cc(S(=O)(=O)N2CCOCC2)ccc1N1CCCC1	?	11.4%	4.1%	i	4.3%
